Source: PubChem (The Scripps Research Institute Molecular Screening Center)
Only some compounds are listed: those with a hit (about 2.3% of all), similar ones and a draw of the others.
CHO-K1 Ca antag – M1 antagonist counterscreen hit in parental CHO-K1 cells; ATP-induced calcium, Fluo-8 fluorescence; inhibition, % at 3 µM; 360,000 compounds, 0.6% hits; AID 602250;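 active means inhibition above a per-plate cutoff, the plate's mean sample inhibition plus 3 SD, cut at about 24% in these data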;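 further: 0% = DMSO plus EC80 ATP and 100% = DMSO alone without ATP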
M1 antag – human M1 muscarinic receptor antagonists, primary screen, CHO-K1 cells, Fluo-8 calcium fluorescence, 1536-well | Muscarinic acetylcholine receptor M1 (Homo sapiens), P11229 | CHO-K1 hM1, ACh EC80 antagonist | inhibition, % at 3 µM | 360,000 compounds, 1.3% hits;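 active means percent inhibition above its own plate's cutoff, namely the mean of that plate's compound wells plus 3 SD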;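 further: peak over basal fluorescence ratio during 140 s after agonist addition; 0% = ACh EC80 plus DMSO and 100% = DMSO alone without agonist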
Target sequence (P11229 whole entry, looked up): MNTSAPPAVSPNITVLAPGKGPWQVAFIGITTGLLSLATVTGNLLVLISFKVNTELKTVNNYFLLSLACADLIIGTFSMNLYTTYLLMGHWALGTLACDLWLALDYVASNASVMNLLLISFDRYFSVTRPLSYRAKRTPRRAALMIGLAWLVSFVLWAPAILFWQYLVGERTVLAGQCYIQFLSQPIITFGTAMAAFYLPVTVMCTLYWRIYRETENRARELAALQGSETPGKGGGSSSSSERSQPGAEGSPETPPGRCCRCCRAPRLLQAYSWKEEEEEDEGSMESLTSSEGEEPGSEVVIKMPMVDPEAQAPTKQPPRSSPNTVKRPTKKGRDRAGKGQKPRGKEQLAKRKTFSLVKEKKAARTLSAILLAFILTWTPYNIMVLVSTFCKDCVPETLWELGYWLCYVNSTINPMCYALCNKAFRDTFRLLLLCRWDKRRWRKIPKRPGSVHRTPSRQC
M1 PAM – human M1 muscarinic receptor positive allosteric modulators, primary screen, CHO-K1 cells, Fluo-8 calcium fluorescence, 1536-well; 360,000 compounds, 0.088% hits; activation, % at 3 µM; CHO-K1 hM1, ACh EC20; 0% = ACh EC20, 100% = maximal ACh; AID 588819, 2011; in the data active means activation above about 19%, passing the limit was not always enough
M1 ag parental – counter-screen for M1 agonists: effect in parental CHO-K1 cells; Fluo-8 calcium fluorescence; scaled to maximal ATP response, vehicle zero; activation, % at 3 µM; 360,000 compounds, 0.48% hits; AID 602248, 2012; in the data active means activation above about 15%;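 further: untransfected CHO-K1 host cells lacking M1 receptor as counterscreen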
M1 PAM parental – nonselective calcium activators in parental CHO-K1 cells, primary screen, counter-screen for M1 PAM project, cell-based, Fluo-8 calcium fluorescence, full deck, 1536-well. ATP EC20; 0% at ATP EC20, 100% at ATP max. activation, % at 3 µM. 360,000 compounds, 0.02% hits;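 active means activation above the run cutoff, the mean activation of all test compounds plus 3 SD, cut at about 40% in these data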;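 further: peak over basal fluorescence ratio in a 140 s read after ATP addition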
M1 ag – human M1 muscarinic receptor agonists, primary screen, Fluo-8 calcium fluorescence, CHO-K1 cells, HTS. CHO-K1 hM1, agonist mode; 0% DMSO, 100% acetylcholine EC100. activation, % at 3 µM. 360,000 compounds, 0.33% hits;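 active means activation above the run's mean compound activation plus 3 SD, cut at about 16% in these data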;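 further: peak over basal fluorescence ratio within a 140 s kinetic read after compound addition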
* hit, by the source's call; . = no result shown.

SMILES | CHO-K1 Ca antag | M1 antag | M1 PAM | M1 ag parental | M1 PAM parental | M1 ag
Cc1ccc(S(=O)(=O)CCN2C=CC(C(F)(F)F)=NCC2)cc1 | 2 | -14 | 14 | 17* | 11 | 6
Cc1c(C(c2cc3c(cc2Br)OCO3)c2c(C)n(C)n(-c3ccccc3)c2=O)c(=O)n(-c2ccccc2)n1C | -11 | 39* | -21 | 0 | 7 | -8
Cc1ccc(-c2nc(CSCC(=O)NCCN3CCN(Cc4ccccc4)CC3)c(C)o2)cc1 | 15 | 26* | -18 | 4 | -5 | -4
O=C(CC(=O)c1ccccc1)Nc1ccc(Cl)cc1 | 5 | -6 | 5 | 4 | 11 | -3
CCCCNc1nc(NCc2ccccc2)nc2ccccc12 | 54* | . | . | 49* | -17 | .
CCc1nc2ccc(C(=O)Nc3cccc(OCC(=O)N(C)C)c3)cn2c1N(C)C(=O)c1cccc(OC)c1 | -6 | -5 | 7 | 1 | 2 | -4
COc1cc(-c2nnc(NC(=O)CCS(=O)(=O)c3ccccc3)o2)cc(OC)c1OC | -10 | 5 | -2 | 1 | -20 | -7
O=C(C[n+]1ccccc1)c1ccc(-c2ccccc2)cc1 | -4 | 40* | -19 | 0 | -14 | -8
Cc1nc2ccccc2c2oc(C(=O)Nc3ccc4c(c3)OCCO4)cc12 | 2 | -5 | 5 | 0 | 7 | -2
CC1(C(=O)NS(=O)(=O)c2ccc(Br)cc2)CCN1C(=O)Cc1cccs1 (stereo not given) | 4 | -19 | 12 | 0 | 4 | -3
CCOC(=O)C1CCN(S(=O)(=O)c2cc(C(=O)N3CCCCC3)ccc2OC)CC1 | 0 | 0 | 1 | 4 | 7 | -2
Cc1ccc(-c2c[n+](CC(=O)N3c4ccccc4Sc4ccccc43)c3n2CCC3)cc1 | 23 | 100* | -25 | -1 | -10 | -7
CCOC(=O)C1=C(O)CSC1=Nc1ccc(Cl)cc1 | 27* | 2 | 9 | -1 | -6 | -2
CCOc1ccc(S(=O)(=O)n2cc(F)c(=O)[nH]c2=O)cc1[N+](=O)[O-] | -13 | 10 | 0 | 0 | -4 | 0
CC1CCC(C(C)C)C(OC(=O)COC(=O)c2ccc(N)cc2)C1 (stereo not given) | -7 | -5 | 7 | 1 | 23 | -8
COC(=O)c1ccc(OS(=O)(=O)c2ccc(NC(C)=O)cc2)cc1 | 24* | 14 | -11 | 5 | -14 | 0
CCOC(=O)C1=NN(C(=O)c2ccc(C)cc2)C(O)(c2ccc(Cl)cc2)C1 (stereo not given) | -5 | 3 | -5 | 13 | -2 | 22*
CCOC(=O)N1CCN(c2c(-c3ccc(C)cc3)c(=O)c2=O)CC1 | 14 | -24 | 13 | 0 | 4 | 1
COc1ccc(CC(NC(C)=O)C(=O)NC2CCN(C(=O)Nc3ccccc3C)CC2)cc1OC (stereo not given) | -19 | -11 | 11 | 2 | 20 | -2
S=C(NCc1ccc(Cl)cc1)Nc1ccncc1 | 31* | 44* | -14 | 21* | -19 | 7
Cc1noc(C)c1CSCC(=O)N1CCN(c2ccc([N+](=O)[O-])cc2)CC1 | 11 | 58* | -21 | 8 | -6 | 1
CCOC(=O)C1CCCN(CCC(=O)Nc2cc(OC)ccc2OC)C1 (stereo not given) | -3 | -5 | 1 | 0 | -2 | 16*
CCN(CC)c1cc2c(c3c1ccn3C)C1CCC2C1 (stereo not given) | 25* | 23 | -11 | 0 | 0 | -9
Cn1nnnc1SCC(=O)NCCc1ccc(Cl)cc1 | -8 | -4 | 6 | 0 | 16 | 2
CC(Cl)=CCn1c(NCCc2ccccc2)nc2c1c(=O)n(C)c(=O)n2C | 24 | -3 | 8 | 0 | -13 | 3
SMILES | CHO-K1 Ca antag | M1 antag | M1 PAM | M1 ag parental | M1 PAM parental | M1 ag
COC(=O)C1=C/C=C\CN(C(c2ccccc2)c2ccccc2)/C=C\1C(=O)OC | -14 | -10 | 6 | 0 | 22 | -6
CC1CCN(CCCOc2ccc(OCc3ccccc3)cc2)CC1 | -2 | 43* | -25 | 2 | 10 | 1
Cc1ccccc1CSc1nnc(-c2ccncc2)o1 | 3 | 11 | -12 | 24* | 2 | -6
O=C(CCc1nnc2ccc(NCc3ccco3)nn12)Nc1ccc(F)cc1F | -20 | 0 | 2 | 0 | 20 | -3
CCCc1cc(=O)n2nc(N3CCC(C(=O)N4CCN(c5ccc(OC)cc5)CC4)CC3)sc2n1 | 16 | 24 | -9 | 10 | -7 | -3
CCCCCCCCCn1c2c(c(=N)c3c1CCC3)CCC2 | 18 | 31* | -9 | 5 | 11 | -1
CCN1CCN(CCNC(=O)c2ccc(/C=C3/Sc4ccccc4N(Cc4ccccc4C)C3=O)cc2)CC1 | -5 | 21 | -16 | 13 | 32 | 4
COc1cc2ccccc2cc1C(=O)Nc1ccc(Cc2ccncc2)cc1 | 10 | 30* | -16 | 6 | 7 | -1
Cc1cc(-c2nnn(CCCOC(C)(C)C)c2C)ccc1-c1cn(CCCOC(C)(C)C)nn1 | -1 | -13 | 12 | 1 | 11 | 1
CN(c1ccccc1C(=O)N1CCN(c2ccccc2F)CC1)S(=O)(=O)c1ccccc1 | 18 | 16 | -6 | 2 | -18 | -1
N/C(=N\OC(=O)Cc1ccc(-c2ccccc2)cc1)c1ccccn1 | 9 | -9 | 6 | 1 | -2 | -3
COc1ccccc1C(CNC(=O)C(C)Oc1ccc(Br)cc1)N1CCCC1 (stereo not given) | -2 | 31* | -22 | 1 | 11 | -6
Cc1cccc(NC(=S)N(CCCN2CCCC2)Cc2cccn2Cc2ccc(Cl)cc2)c1 | 0 | 11 | -4 | 17* | 13 | 0
Cc1cc[n+](CC(=O)c2cc3ccccc3oc2=O)cc1 | -3 | 59* | -23 | 0 | 17 | -8
